Activity calls are given as the source filed them.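 The calls were made as follows: active = TRPC6 cation channel blocked by over 30% at any dose tested, plus a fitted dose response curve; inactive = the rest.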
Target: Short transient receptor potential channel 6 (Mus musculus) (UniProt Q61143)
Test: potency of TRPC6 cation channel blockers – HEK293 cells, membrane potential dye, set 2, SAR follow-up (AID 504885)
Conditions: acetylcholine-stimulated; series mostly up to 20 µM

Sequence of Short transient receptor potential channel 6 (Mus musculus) (Q61143 whole entry, looked up): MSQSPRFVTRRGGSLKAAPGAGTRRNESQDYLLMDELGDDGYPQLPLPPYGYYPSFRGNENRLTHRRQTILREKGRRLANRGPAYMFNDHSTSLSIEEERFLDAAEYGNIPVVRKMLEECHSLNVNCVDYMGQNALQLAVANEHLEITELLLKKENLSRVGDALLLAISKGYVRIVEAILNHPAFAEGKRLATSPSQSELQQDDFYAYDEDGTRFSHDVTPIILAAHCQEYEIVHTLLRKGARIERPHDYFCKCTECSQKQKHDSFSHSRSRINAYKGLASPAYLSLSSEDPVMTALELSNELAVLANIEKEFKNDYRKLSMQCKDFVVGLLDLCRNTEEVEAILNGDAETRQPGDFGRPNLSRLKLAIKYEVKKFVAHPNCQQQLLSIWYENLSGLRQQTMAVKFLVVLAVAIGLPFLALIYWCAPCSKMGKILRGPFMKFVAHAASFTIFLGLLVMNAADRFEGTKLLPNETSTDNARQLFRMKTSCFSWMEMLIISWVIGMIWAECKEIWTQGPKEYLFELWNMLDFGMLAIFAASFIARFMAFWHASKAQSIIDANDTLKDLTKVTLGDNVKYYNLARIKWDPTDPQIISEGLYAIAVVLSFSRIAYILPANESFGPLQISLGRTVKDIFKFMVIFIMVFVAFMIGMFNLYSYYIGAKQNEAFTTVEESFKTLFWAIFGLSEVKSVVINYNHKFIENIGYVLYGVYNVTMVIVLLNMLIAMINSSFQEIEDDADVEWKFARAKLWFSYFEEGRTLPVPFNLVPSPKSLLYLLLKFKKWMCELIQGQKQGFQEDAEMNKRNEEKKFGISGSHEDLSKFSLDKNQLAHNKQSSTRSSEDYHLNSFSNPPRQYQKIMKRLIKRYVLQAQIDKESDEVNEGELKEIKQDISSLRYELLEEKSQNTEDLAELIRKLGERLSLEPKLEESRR

outcome, inactive:
O=S(=O)(Cc1cc(N2CCN(c3ccccc3)CC2)nc(-c2ccccn2)n1)c1ccccc1, CSCc1cc(N(C)c2ccccc2)nc(-c2ccccn2)n1, CSCc1cc(N2CCOCC2)nc(-c2ccccn2)n1, CC(C)N1CCN(Cc2ccc3nsnc3c2)CC1CCO (stereo not given), OCCC1CN(Cc2ccc3nsnc3c2)CCN1CCCc1ccccc1 (stereo not given), Cc1ccc(C)c(N2CCN(C(=O)c3ccc4nsnc4c3)CC2)c1, Cc1ccccc1CN1CCN(Cc2ccc3nsnc3c2)CC1CCO (stereo not given), CN1CCN(Cc2ccc3nsnc3c2)CC1CCO (stereo not given), CC(C)CCN1CCN(Cc2ccc3nsnc3c2)CC1CCO (stereo not given), Cc1cccc(CN2CCN(Cc3ccc4nsnc4c3)CC2CCO)n1 (stereo not given), CN1CCC(N2CCN(Cc3ccc4nsnc4c3)CC2CCO)CC1 (stereo not given), CC(C)CN1CCN(Cc2ccc3nsnc3c2)CC1CCO (stereo not given), O=S(=O)(Cc1cc(N2CCOCC2)nc(-c2ccccn2)n1)c1ccccc1, Clc1ccc(SCc2cc(N3CCCCC3)nc(-c3ccccn3)n2)cc1, CC(C)N1CCC(N2CCN(Cc3ccc4nsnc4c3)CC2CCO)CC1 (stereo not given)

From PubChem BioAssay AID504885 (Johns Hopkins Ion Channel Center, 2011)
